# Unmarked numbers belong to inactive results. Records with an inconclusive call do not appear. Entries that show only a call come without a potency. The source made the active and inactive calls. Unless noted, the call rests on the fitted dose curve; in most records, active means well fitted curve in the direction sought with a large enough effect in the repeat runs; inconclusive means weak or mixed curves; inactive means no such curve, though single readings can be large; an effect the other way counts as inactive or inconclusive.
# Tests used:
# [1] = target: Estrogen receptor (Homo sapiens) (UniProt P03372); test: qHTS assay to identify small molecule agonists of the estrogen receptor alpha (ER-alpha) signaling pathway in the presence of an antagonist (AID 1259383; calls by dose curve; further: top concentration of the series differs between compounds; nearly all actives have a fitted effect of over 15% in size)
# Method in brief: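 ER-alpha agonism measured under antagonist challenge: 10.0nM ICI-182,780 (final) plus compound, 15 concentrations, 22hr, VM7Luc4E2 ERE-luciferase cells. Read by luminescence.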
# [2] = qHTS assay to identify small molecule agonists or antagonists of the thyroid stimulating hormone receptor (TSHR) signaling pathway - wild type cell line counter screen (AID 1259384; calls by dose curve)
# Method in brief: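 Counter screen in untransfected Hek293: compounds (15-point titration, triplicate) plus phosphodiesterase inhibitor Ro20-1724 added after 18 h plating; 30 min RT. Intracellular cAMP via competitive d2/cryptate immunoassay, 1 h incubation.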
# [3] = target: Thyrotropin receptor (Homo sapiens) (UniProt P16473); test: qHTS assay to identify small molecule antagonists of the thyroid stimulating hormone receptor (TSHR) signaling pathway (AID 1259385; calls by dose curve; further: nearly all actives have a fitted effect of over 20% in size)
# Method in brief: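 Antagonist mode: compound-treated TSHR-expressing HEK293 cells were stimulated with 1.5 ng/mL TSH (final) in presence of Ro20-1724 for 30 min at RT. HTRF cAMP detection after 1 h; each compound tested at 15 concentrations, triplicate.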
# [4] = qHTS assay to identify small molecule agonists of the estrogen receptor alpha (ER-alpha) signaling pathway in the presence of an antagonist - cell viability counter screen (AID 1259386);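 further: series mostly up to about 92 µM; cells exposed to compounds for 22 h at 37 °C before the viability read; nearly all actives have a fitted effect of over 30% in size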
# Method in brief: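 Steps: 5-day stripped-FBS culture; seed and incubate 24hr; add ICI-182,780 (10.0nM final); pin 15-point compound titration; incubate 22hr at 37C; add CellTiter-Fluor at 21hr; read fluorescence.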
# [5] = target: Progesterone receptor (Homo sapiens) (UniProt P06401); test: qHTS assay to identify small molecule agonists of the progesterone receptor (PR) signaling pathway (AID 1346784; calls by dose curve; further: nearly all actives have a fitted effect of over 30% in size)
# Method in brief: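 HEK 293T PR-UAS-bla reporter cells, 2% charcoal-stripped FBS; 6 hr settle at 37C/5% CO2, compound (DMSO) 16 hr, LiveBLAzer B/G FRET substrate 2 hr RT, fluorescence intensity read.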
# [6] = target: Progesterone receptor (Homo sapiens) (UniProt P06401); test: qHTS assay to identify small molecule antagonists of the progesterone receptor (PR) signaling pathway (AID 1346795; active means well fitted inhibition curve with a large enough effect in the signal ratio in the repeat runs, not every such curve was filed as active; the % refers to the signal ratio)
# Method in brief: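 Beta-lactamase reporter, HEK293T PR-UAS-bla line; 2% charcoal-stripped FBS; 6 hr pre-incubation, 37C/5% CO2. Compound + R5020 1 nM final, 16 hr. LiveBLAzer B/G FRET substrate, 2 hr RT; fluorescence intensity read.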
# [7] = qHTS assay to identify small molecule antagonists of the progesterone receptor (PR) signaling pathway - cell viability counter screen (AID 1346798); further: series mostly up to about 92 µM; nearly all actives have a fitted effect of over 50% in size
# Method in brief: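 Luminescence readout (CellTiter-Glo, 30 min, RT) of viability in PR-UAS-bla HEK293T cells exposed to compound and R5020 agonist for 16 hr at 37C, 5% CO2; run in the same wells as the beta-lactamase reporter read.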
# [8] = qHTS assay to identify small molecule agonists of the progesterone receptor (PR) signaling pathway - cell viability counter screen (AID 1346799; calls by dose curve; further: nearly all actives have a fitted effect of over 45% in size)
# Method in brief: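 HEK293T PR-UAS-bla, 3,000 cells/well, 2% charcoal-stripped FBS; 6 h settle, compound 16 h at 37C/5% CO2; LiveBLAzer 2 h RT, then CellTiter-Glo 30 min RT, luminescence read.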
# [9] = qHTS assay to identify small molecule antagonists of the TGF-beta/Smad signaling pathway - cell viability counter screen (AID 1346824); further: nearly all actives have a fitted effect of over 50% in size
# Method in brief: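 Cytotoxicity counter-screen run in the same wells as the beta-lactamase Smad reporter read: CellTiter-Glo luminescence after 30 min at room temperature. HEK 293T SBE-bla cells had 5 hr compound exposure at 37 C with TGF-beta1 (0.25 ng/mL stock).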
# [10] = qHTS assay to identify small molecule agonists of the TGF-beta/Smad signaling pathway - cell viability counter screen (AID 1346829); further: top concentration of the series differs between compounds; nearly all actives have a fitted effect of over 45% in size
# Method in brief: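 CellTiter-Glo luminescence readout; SBE-bla HEK 293T cells, overnight plating, compound 5 hr at 37 C/5% CO2, then bla substrate 2 hr RT, then CellTiter-Glo 30 min RT.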
# [11] = qHTS assay to identify small molecule agonists of the TGF-beta/Smad signaling pathway (AID 1346859; active means well fitted activation curve with a large enough effect in the signal ratio in the repeat runs, not every such curve was filed as active; the % refers to the signal ratio; further: series mostly up to about 77 µM)
# Method in brief: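 Read-out: fluorescence at 460 and 530 nm (405 nm excitation) after a 2 hr room-temperature incubation with beta-lactamase FRET substrate. SBE-bla HEK 293T cells had been treated with test compounds for 5 hr at 37 C.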
# [12] = target: Thyrotropin-releasing hormone receptor (Homo sapiens) (UniProt P34981); test: qHTS assay to identify small molecule antagonists of the thyrotropin-releasing hormone receptor (TRHR) signaling pathway (AID 1346877; active means well fitted inhibition curve with a large enough effect in the repeat runs, not every such curve was filed as active; further: series mostly up to about 51 µM)
# Method in brief: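 Human TRHR in HEK293 cells; inhibition of the intracellular calcium rise triggered by 1 nM TRH was followed by fluorescence over 3 min. Compounds were run at 15 concentrations, three replicates each.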
# [13] = target: Thyrotropin-releasing hormone receptor (Homo sapiens) (UniProt P34981); test: qHTS assay to identify small molecule agonists of the thyrotropin-releasing hormone receptor (TRHR) signaling pathway (AID 1346891; calls by dose curve; further: potency means the concentration at half of the fitted maximal effect;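 on activation: HEK293 cells expressing TRHR with calcium dye readout; series mostly up to about 58 µM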)
# Method in brief: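 HEK293/TRHR cells, 1500 per well, 18 h 37 °C; Ca dye 2 h 37 °C; pin-tool compound addition (agonist mode); kinetic fluorescence 3 min, 1 s reads; 15 concentrations, triplicate.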
# [14] = Human pregnane X receptor (PXR) small molecule agonists, qHTS cell viability counter screen (AID 1346977); further: nearly all actives have a fitted effect of over 50% in size
# Method in brief: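 Fluorescence read-out (CellTiter-Fluor) of viability in PXR-Luc HepG2 cells, multiplexed with the luciferase agonist read. Compounds in DMSO added after 5hr plating; 24hr total exposure at 37C, 5% CO2.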
# [15] = Caspase-3/7 induction in HepG2 cells by small molecules, qHTS assay (AID 1346978); further: nearly all actives have a fitted effect of over 15% in size
# Method in brief: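 Caspase-3/7 induction was measured by Caspase-Glo 3/7 luminescence (30 min, room temperature) after a 17 hr compound exposure of wild-type HepG2 cells seeded at 2,000 per well and pre-incubated 5 hr.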
# [16] = Caspase-3/7 induction in CHO-K1 cells by small molecules, qHTS cell viability counter screen (AID 1346979); further: nearly all actives have a fitted effect of over 35% in size
# Method in brief: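 CHO-K1 wt, 1,500 cells/well; 5hr pre-incubation 37C/5% CO2; compound pin transfer (DMSO); 16hr exposure; CellTiter-Fluor added, 1hr, fluorescence read.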
# [17] = Caspase-3/7 induction in CHO-K1 cells by small molecules, qHTS assay (AID 1346980); further: nearly all actives have a fitted effect of over 15% in size
# Method in brief: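 Luminescent Caspase-Glo 3/7 read (30min, room temperature) quantified apoptosis induction. Cells were wild-type CHO-K1, treated with compound for 17hr at 37 C and 5% CO2.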
# [18] = Caspase-3/7 induction in HepG2 cells by small molecules, qHTS cell viability counter screen (AID 1346981); further: series mostly up to about 92 µM; nearly all actives have a fitted effect of over 30% in size
# Method in brief: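 The parent HepG2 line is plated at 2,000 cells per well and rested 5 hr before compound pinning from DMSO stocks. Following a 16-hr treatment at 37 C, a fluorogenic live-cell substrate (CellTiter-Fluor) reports viability after 1 hr.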
# [19] = target: Nuclear receptor subfamily 1 group I member 2 (Homo sapiens) (UniProt O75469); test: Human pregnane X receptor (PXR) small molecule agonists, qHTS assay (AID 1346982); further: nearly all actives have a fitted effect of over 35% in size; further: potency means the concentration at half of the fitted maximal effect
# Method in brief: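 After plating in 5% charcoal-stripped FBS and a 5 hr rest, PXR-Luc HepG2 cells received compounds in DMSO. Following 24 hr at 37 C, ONE-Glo was added and light output read.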
# [20] = target: Nuclear receptor subfamily 1 group I member 2 (Rattus norvegicus) (UniProt Q9R1A7); test: Rat pregnane X receptor (rPXR) activation by small molecules, qHTS assay (AID 1346983); settings: rPXR luciferase reporter cells, One-Glo luminescence, 24 h; max activation: active compounds read high; further: nearly all actives have a fitted effect of over 20% in size
# Method in brief: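 Luminescent readout (One-Glo luciferase, 30 min room temperature) followed 24 hr compound treatment at 37 C of rPXR cells plated 2,000 per well and preincubated 5hr; qHTS format with compounds delivered in DMSO.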
# Sequence of Thyrotropin receptor (Homo sapiens) (P16473 whole entry, looked up): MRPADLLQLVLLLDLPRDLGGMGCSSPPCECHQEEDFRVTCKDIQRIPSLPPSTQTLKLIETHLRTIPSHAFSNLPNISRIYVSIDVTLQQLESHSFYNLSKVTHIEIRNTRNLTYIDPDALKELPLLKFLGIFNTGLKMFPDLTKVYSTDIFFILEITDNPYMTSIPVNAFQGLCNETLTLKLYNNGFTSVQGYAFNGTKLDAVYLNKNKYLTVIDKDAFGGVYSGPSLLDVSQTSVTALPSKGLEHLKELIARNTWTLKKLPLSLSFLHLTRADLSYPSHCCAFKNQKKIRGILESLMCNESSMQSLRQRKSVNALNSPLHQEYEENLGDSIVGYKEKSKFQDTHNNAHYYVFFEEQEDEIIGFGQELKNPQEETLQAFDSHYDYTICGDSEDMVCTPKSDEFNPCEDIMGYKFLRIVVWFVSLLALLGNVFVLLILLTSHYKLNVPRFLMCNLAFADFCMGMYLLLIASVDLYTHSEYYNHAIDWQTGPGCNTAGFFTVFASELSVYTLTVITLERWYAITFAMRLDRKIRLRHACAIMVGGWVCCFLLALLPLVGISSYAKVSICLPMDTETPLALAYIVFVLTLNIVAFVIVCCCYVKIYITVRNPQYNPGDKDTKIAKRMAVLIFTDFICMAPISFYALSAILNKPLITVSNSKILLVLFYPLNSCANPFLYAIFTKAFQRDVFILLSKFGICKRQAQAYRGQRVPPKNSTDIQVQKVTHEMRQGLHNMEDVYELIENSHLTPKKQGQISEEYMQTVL
# Sequence of Nuclear receptor subfamily 1 group I member 2 (Homo sapiens) (O75469 whole entry, looked up): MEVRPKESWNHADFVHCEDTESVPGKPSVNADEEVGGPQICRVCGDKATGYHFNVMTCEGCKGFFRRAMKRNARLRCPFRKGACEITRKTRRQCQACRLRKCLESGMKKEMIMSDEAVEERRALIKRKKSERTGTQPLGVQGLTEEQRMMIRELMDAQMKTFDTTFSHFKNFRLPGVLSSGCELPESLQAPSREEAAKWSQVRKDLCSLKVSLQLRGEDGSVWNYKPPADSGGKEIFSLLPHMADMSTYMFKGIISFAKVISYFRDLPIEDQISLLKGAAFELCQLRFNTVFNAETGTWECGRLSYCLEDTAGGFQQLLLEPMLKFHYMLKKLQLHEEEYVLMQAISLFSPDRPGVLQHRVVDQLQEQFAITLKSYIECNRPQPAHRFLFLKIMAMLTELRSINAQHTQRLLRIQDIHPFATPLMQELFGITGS
# Sequence of Thyrotropin-releasing hormone receptor (Homo sapiens) (P34981 whole entry, looked up): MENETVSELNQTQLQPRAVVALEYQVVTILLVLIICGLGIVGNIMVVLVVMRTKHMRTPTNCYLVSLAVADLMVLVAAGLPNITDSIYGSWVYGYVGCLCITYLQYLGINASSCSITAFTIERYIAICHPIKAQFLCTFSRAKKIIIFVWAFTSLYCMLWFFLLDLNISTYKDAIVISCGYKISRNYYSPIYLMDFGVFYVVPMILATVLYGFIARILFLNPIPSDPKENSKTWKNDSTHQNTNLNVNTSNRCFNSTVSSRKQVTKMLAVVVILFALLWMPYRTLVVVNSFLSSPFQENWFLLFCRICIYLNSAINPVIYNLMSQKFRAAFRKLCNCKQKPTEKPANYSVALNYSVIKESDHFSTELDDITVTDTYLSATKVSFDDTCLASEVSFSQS
# Sequence of Progesterone receptor (Homo sapiens) (P06401 whole entry, looked up): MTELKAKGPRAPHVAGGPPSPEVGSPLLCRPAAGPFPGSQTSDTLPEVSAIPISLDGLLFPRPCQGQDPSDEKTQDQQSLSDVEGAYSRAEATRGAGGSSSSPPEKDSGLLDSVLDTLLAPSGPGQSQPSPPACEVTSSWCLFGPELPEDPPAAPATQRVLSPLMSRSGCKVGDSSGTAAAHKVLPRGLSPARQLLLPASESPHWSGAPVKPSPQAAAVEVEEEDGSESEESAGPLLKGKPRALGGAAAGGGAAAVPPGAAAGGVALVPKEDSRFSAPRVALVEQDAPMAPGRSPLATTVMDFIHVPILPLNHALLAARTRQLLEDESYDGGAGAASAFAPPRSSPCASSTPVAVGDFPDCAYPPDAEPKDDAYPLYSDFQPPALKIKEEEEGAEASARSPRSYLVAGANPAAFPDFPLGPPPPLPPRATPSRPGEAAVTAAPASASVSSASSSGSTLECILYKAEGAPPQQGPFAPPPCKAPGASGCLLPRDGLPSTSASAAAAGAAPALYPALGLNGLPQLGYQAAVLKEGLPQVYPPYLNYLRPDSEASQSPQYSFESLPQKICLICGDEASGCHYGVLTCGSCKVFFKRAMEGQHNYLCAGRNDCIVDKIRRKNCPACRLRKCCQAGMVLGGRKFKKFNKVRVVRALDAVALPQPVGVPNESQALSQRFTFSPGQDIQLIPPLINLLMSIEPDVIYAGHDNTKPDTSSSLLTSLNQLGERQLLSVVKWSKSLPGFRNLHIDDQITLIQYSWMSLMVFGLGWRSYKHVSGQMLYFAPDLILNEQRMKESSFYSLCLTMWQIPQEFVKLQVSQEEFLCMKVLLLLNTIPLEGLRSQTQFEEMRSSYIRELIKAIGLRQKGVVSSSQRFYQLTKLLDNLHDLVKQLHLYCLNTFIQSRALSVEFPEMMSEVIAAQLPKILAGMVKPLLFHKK
# Sequence of Estrogen receptor (Homo sapiens) (P03372 whole entry, looked up): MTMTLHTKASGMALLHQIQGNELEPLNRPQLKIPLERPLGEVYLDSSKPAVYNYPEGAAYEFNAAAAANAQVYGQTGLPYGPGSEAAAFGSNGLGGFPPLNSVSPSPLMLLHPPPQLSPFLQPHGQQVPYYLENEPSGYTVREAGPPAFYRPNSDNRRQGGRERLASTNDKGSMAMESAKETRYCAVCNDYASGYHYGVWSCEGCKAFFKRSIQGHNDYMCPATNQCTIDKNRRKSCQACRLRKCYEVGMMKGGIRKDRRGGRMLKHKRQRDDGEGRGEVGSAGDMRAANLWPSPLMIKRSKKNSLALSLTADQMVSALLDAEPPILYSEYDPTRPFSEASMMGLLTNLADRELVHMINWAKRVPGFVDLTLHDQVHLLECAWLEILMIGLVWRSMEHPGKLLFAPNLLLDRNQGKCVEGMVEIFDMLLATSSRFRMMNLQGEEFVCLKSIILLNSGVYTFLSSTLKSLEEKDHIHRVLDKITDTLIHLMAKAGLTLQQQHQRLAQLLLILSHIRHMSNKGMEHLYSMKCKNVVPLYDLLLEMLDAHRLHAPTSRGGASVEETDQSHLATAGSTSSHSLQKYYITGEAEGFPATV
# Sequence of Nuclear receptor subfamily 1 group I member 2 (Rattus norvegicus) (Q9R1A7 whole entry, looked up): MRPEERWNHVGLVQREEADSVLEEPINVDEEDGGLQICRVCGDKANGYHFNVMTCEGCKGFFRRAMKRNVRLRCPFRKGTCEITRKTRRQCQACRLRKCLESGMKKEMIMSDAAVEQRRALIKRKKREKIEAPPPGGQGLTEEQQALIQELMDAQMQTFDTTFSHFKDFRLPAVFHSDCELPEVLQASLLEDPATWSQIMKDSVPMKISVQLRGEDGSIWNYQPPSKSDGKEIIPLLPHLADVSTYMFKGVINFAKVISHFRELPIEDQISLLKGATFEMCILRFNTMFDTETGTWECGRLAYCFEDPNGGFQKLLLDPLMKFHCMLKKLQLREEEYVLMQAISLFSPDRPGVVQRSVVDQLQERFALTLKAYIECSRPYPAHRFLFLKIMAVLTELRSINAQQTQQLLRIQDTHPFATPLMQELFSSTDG
SMILES,Potency [1],outcome [2],outcome [3],outcome [4],Potency [5],Potency [6],outcome [7],Potency [8],outcome [9],outcome [10],outcome [11],outcome [12],Potency [13],outcome [14],outcome [15],Potency [16],outcome [17],outcome [18],Potency [19],max activation [20] [%]
O=C(O)CCCCCCCCCC(=O)O,inactive,inactive,inactive,inactive,inactive,inactive,inactive,inactive,inactive,inactive,inactive,inactive,inactive,inactive,inactive,inactive,inactive,inactive,inactive,–
CN(C)CCC[C@@]1(c2ccc(F)cc2)OCc2cc(C#N)ccc21,inactive,inactive,inactive,inactive,inactive,inactive,–,–,inactive,–,–,inactive,inactive,–,inactive,inactive,inactive,inactive,inactive,-1.39
C/C(Cl)=C/CCl,inactive,inactive,inactive,inactive,inactive,inactive,inactive,inactive,inactive,inactive,inactive,inactive,inactive,inactive,inactive,inactive,inactive,inactive,inactive,–
C/C(=N\O)c1ccc(OCC(=O)N2CCCCC2)cc1,inactive,inactive,inactive,inactive,inactive,inactive,inactive,inactive,inactive,inactive,inactive,inactive,inactive,inactive,inactive,inactive,inactive,inactive,10.6 µM (active),–
Cc1ccc(N)nc1,inactive,inactive,inactive,inactive,inactive,inactive,inactive,inactive,inactive,inactive,inactive,–,–,inactive,–,inactive,inactive,inactive,inactive,–
CC(=O)OC/C=C(/C)CCC=C(C)C,inactive,inactive,inactive,inactive,inactive,inactive,inactive,inactive,inactive,inactive,inactive,–,–,inactive,inactive,inactive,inactive,inactive,inactive,–
CC(C)(O)CCCC1=CCC(C=O)CC1 (stereo not drawn),inactive,inactive,inactive,inactive,inactive,inactive,inactive,inactive,inactive,inactive,inactive,inactive,inactive,inactive,inactive,inactive,inactive,inactive,–,–
CC(C)CC(O)Cc1ccccc1 (stereo not drawn),inactive,inactive,inactive,inactive,inactive,inactive,inactive,inactive,inactive,inactive,inactive,inactive,inactive,inactive,–,inactive,inactive,inactive,inactive,–
CCC(C)SSC(C)CC (stereo not drawn),inactive,inactive,inactive,inactive,inactive,inactive,inactive,–,inactive,inactive,–,inactive,inactive,inactive,–,inactive,inactive,inactive,inactive,–
CCOC(=O)CC(C(C)=O)C(C)=O,inactive,inactive,inactive,inactive,inactive,inactive,inactive,inactive,inactive,inactive,inactive,inactive,inactive,inactive,inactive,inactive,inactive,inactive,inactive,–
N#CC1(N)CCCCC1,inactive,inactive,inactive,inactive,inactive,inactive,inactive,inactive,inactive,inactive,inactive,inactive,inactive,inactive,inactive,inactive,inactive,inactive,inactive,–
OCCC(F)(F)C(F)(F)C(F)(F)C(F)(F)C(F)(F)C(F)(F)F,inactive,inactive,inactive,inactive,inactive,inactive,inactive,–,inactive,inactive,inactive,inactive,inactive,inactive,inactive,inactive,inactive,inactive,inactive,–
Cc1ccccc1C#N,inactive,inactive,inactive,inactive,inactive,inactive,inactive,inactive,inactive,–,inactive,inactive,inactive,inactive,inactive,inactive,inactive,inactive,inactive,–
O=C(O)/C=C(\CC(=O)O)C(=O)O,inactive,inactive,inactive,inactive,inactive,inactive,inactive,inactive,inactive,inactive,inactive,inactive,inactive,inactive,inactive,inactive,inactive,inactive,inactive,–
C=CC(=O)OCC[N+](C)(C)C,inactive,inactive,inactive,inactive,inactive,inactive,inactive,inactive,inactive,inactive,inactive,inactive,1.56 µM (active),inactive,–,inactive,inactive,inactive,inactive,–

# — PubChem BioAssay (Tox21)
